According to PubChem BioAssay AID1233 (SRMLSC, 2008):
Results with a measured potency or affinity are listed apart.

What follows are molecules tested against HMG-CoA reductase [Enterococcus faecalis] (UniProt Q9FD70) (assay: inhibitors of E. faecalis class II HMGR, confirmation, biochemical, Enterococcus faecalis (AID 1233;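 also: 0% = full reaction carrier wells and 100% = background wells lacking mevalonate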)). Conditions: purified E. faecalis HMGR, NADPH absorbance 340 nm kinetics; series mostly up to 100 µM; inhibition: at the top concentration.

inhibition, inactive:
O=C(COC(=O)c1cc(S(=O)(=O)N2CCCCC2)ccc1N1CCOCC1)NC1CCS(=O)(=O)C1 (stereo not drawn) -3.58%, C=C(C)Cn1c(-c2ccncc2)n[nH]c1=S -5.67%, COc1ccc(CNC(=O)C2CCCN2S(=O)(=O)c2ccc(Cl)cc2)cc1 (stereo not drawn) -4.97%, CC(=O)c1ccc(NC(=O)c2ccc(NC(=O)CCS(=O)(=O)c3cccs3)cc2)cc1 -2.59%, NS(=O)(=O)c1ccc(CCN=C(NS(=O)(=O)c2cccs2)c2ccccc2)cc1 -5.75%, CN(C)C(CNC(=O)CCOc1ccccc1)c1ccco1 (stereo not drawn) -5.01%, CC1(C)CC(CCC(=O)Nc2ccccc2Cl)C(=O)O1 (stereo not drawn) -2.88%, Cc1ccc(Cc2cncc(O)c2)cc1S(=O)(=O)O 0.13%, CCc1nnc(NC(=O)CN2CCN(c3nc(-c4ccccc4)cs3)CC2)s1 -3.15%, O=C(Cn1cccc1C(=O)c1ccccc1)NCc1ccco1 -0.06%, CCOC(=O)c1c(C)nc2ccc(C)cn12 -4.75%, COC(=O)[C@@]1(Cc2ccc(OC)cc2)[C@H]2c3cc(C(=O)N(C)C)n(CCc4ccc(OC)c(Br)c4)c3C[C@H]2CN1C(=O)c1ccccc1 -3.7%, Cc1[nH]nc2c1C(c1ccsc1)C1=C(CC(C)(C)CC1=O)N2 (stereo not drawn) -5.51%, CCNC(=O)CSc1nc2cc([N+](=O)[O-])ccc2n1-c1cccc(C(F)(F)F)c1 -3.74%, O=C(COC(=O)c1cccnc1)c1ccc(Cl)c(Cl)c1 2.21%, N#Cc1c2c(c(-c3ccccc3Cl)[nH]c1=S)CCCC2 0.99%, CCOc1ccc(/C=N/NC(=O)CC(=O)Nc2ccc(Cl)c(Cl)c2)cc1 -0.69%, COC(=O)CC1COc2ccccc2N1C(=O)c1ccc(Br)cc1 (stereo not drawn) -1.47%, Cc1cccc(C)c1N1CCN(C(=O)N2CCCCC2)CC1 -2.11%, CSc1nc(-c2ccc(C)cc2)nc(C(Cl)Cl)n1 -3.82%, Fc1ccccc1CSc1nncn1NC/C=C/c1ccccc1 -5.49%, O=C(CN1CCN(c2ncc(C(F)(F)F)cc2Cl)CC1)NC(=O)NCc1ccccc1 0.06%, COc1cc(C2NC(=O)NC(c3ccccc3)=C2C(C)=O)cc(Cl)c1OCC(=O)O (stereo not drawn) -2.8%, CC(C(=O)NC1CCCc2ccccc21)N1CCN(c2ccc(F)cc2)CC1 (stereo not drawn) -4.6%, COC(=O)CSc1ncc(C#N)c(N)n1 -9%, CCCCN(C(=S)Nc1cccc(C)c1C)c1c(N)n(CCC)c(=O)[nH]c1=O -2.1%, CN(C1CCCC1)C1CCN(C(=O)CNC(=O)/C=C/c2ccccc2)CC1 -3.48%, COc1cc(C#N)ccc1OCC(=O)c1ccc2c(c1)OCCO2 -2.62%, Cc1noc(C)c1CSc1nc2sc(C)c(C)c2c(=O)n1C1CCCC1 -0.73%, O=C(Nc1ccccc1)N1C2CCC1CC(O)(c1cccnc1)C2 (stereo not drawn) -2.14%, COc1cc2c(cc1OC)CN(C(C)C(=O)N1CCc3ccccc31)CC2 (stereo not drawn) -8.07%, CCCNCc1cc(OC)c(OCc2ccccc2)cc1Br -4.86%, C=CCNC(=O)C(=O)NN=C1CCN(C)CC1 -0.09%, CCc1ccc(NC(=O)CN(c2cccc(C)c2)S(C)(=O)=O)cc1 -1.92%, O=C(NC(=S)N(CC1CCC1)CC1CCCO1)c1cccc([N+](=O)[O-])c1 (stereo not drawn) -6.67%, O=C(NCc1ccc2[nH]c3c(c2c1)CCCC3)c1ccc(S(=O)(=O)N2CCCC2)cc1 0.84%, CC1SC(c2ccc(Cl)cc2)NC1=O (stereo not drawn) 1.13%, Cn1c(=O)c(C(=O)CSc2ccccc2)c(N)n(Cc2ccccc2)c1=O -1.18%
